# Laboratory results: PubChem BioAssay (NCI)
# About 83,000 compounds went through this panel and 20% of them were active in at least one assay; those are over-represented in the sample as a whole.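 Growth was measured after 48 h exposure to one concentration of compound in 96-well plates. Values under 10 count as active.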 Unmarked numbers belong to inactive results. The source made the active and inactive calls.
# What was measured:
# Assay in all cases: NCI-60 one-dose screen, 48 h (100 = growth as untreated, 0 = no growth, -100 = all killed)
# Conditions in all cases: 10 µM unless noted
# T-47D breast = system: T-47D breast
# BT-549 breast = system: BT-549 breast
# MDA-MB-435 melanoma = system: MDA-MB-435 melanoma
# SW-620 colon = system: SW-620 colon
# MCF7 breast = system: MCF7 breast
# HCT-116 colon = system: HCT-116 colon
# HCC-2998 colon = system: HCC-2998 colon
# KM12 colon = system: KM12 colon
Structure (SMILES),growth (T-47D breast),growth (BT-549 breast),growth (MDA-MB-435 melanoma),growth (SW-620 colon),growth (MCF7 breast),growth (HCT-116 colon),growth (HCC-2998 colon),growth (KM12 colon)
N=c1c(S(=O)(=O)c2ccccc2)cc2c(=O)n3ccccc3nc2n1CC1CCCO1 (stereo not given),104%,101%,109%,96.1%,106%,105%,105%,108%
CN(C)c1ccc(-c2nc(-c3ccccc3)c(-c3ccccc3)[nH]2)cc1,79.3%,104%,89.7%,108%,83.1%,86.7%,117%,96.1%
CCc1ccc(CCC(=O)Nc2ncc(Cc3ccccc3)s2)o1,42.5%,63.5%,-54.8% (active),28%,18.7%,23.4%,35.6%,18.4%
CN1CCN(CCOc2ccc(-c3cnc4c(-c5ccc(F)cc5)cnn4c3)cc2)CC1,52.7%,82.8%,-34.3% (active),-86.9% (active),41%,14.5%,71.6%,9.72% (active)
CCCCNC(=O)c1cc([N+](=O)[O-])cc(C2CCCCC2)c1O,12%,36.5%,33.3%,68.6%,39.3%,27.8%,25%,39.5%
COc1cccc(/C=N/NC(=O)c2ccccc2N2CCCC2)c1O,24.7%,17.8%,85.5%,45.3%,5.29% (active),4.81% (active),51.8%,46.5%
O=C1Nc2ccccc2C1(c1c[nH]c2ccccc12)c1c[nH]c2ccccc12,-21.2% (active),-17.7% (active),85%,77%,-1.78% (active),36.6%,26.4%,11.9%
CC1(C)CC[C@]2(CO)CC[C@]3(C)[C@H](CC[C@@H]4[C@@]5(C)CCCNC(C)(C)[C@@H]5CC[C@]43C)[C@H]2[C@H]1O,88.8%,89.3%,82.7%,54.2%,55.2%,50.2%,38.2%,77.9%
Cc1ccc(C2CC(c3nc(-c4ccc(Cl)cc4)oc3C)=NN2C(=O)c2ccncc2)cc1 (stereo not given),77.7%,96%,88.7%,93.4%,84.1%,94.8%,97.6%,88.3%
Nc1nc(N)c2c(n1)NC(c1ccc(Cl)cc1)C1CCc3ccccc3C1=N2 (stereo not given),52.6%,83.2%,44.2%,63.8%,24.8%,31.8%,75.6%,55.4%
C=C1C(=O)O[C@H]2[C@H]1CC/C(COC(=O)c1cc3cc(Cl)ccc3[nH]1)=C\CC[C@@]1(C)O[C@@H]21,-68.2% (active),-47.4% (active),-91.7% (active),-53.1% (active),-71.7% (active),-70.4% (active),-70.5% (active),-59.8% (active)
O=C(c1c[nH]c2ccccc12)c1n[nH]c(=S)n1-c1cccc(Br)c1,26.1%,120%,102%,94.6%,33.4%,89.7%,38.8%,50.7%
CC(C)(C)n1cc(-c2ccnc(NCCCNS(=O)(=O)c3cccc4ccccc34)c2)c(-c2cccc(F)c2)n1,34%,65.4%,90.4%,92.4%,52.9%,53.5%,82.8%,76.6%
COc1ccc(C2=CC(c3cc(OC)c(OC)c(OC)c3)n3ncnc3N2)cc1 (stereo not given),62.9%,4.42% (active),-21.9% (active),21.5%,15%,0.658% (active),26.5%,6% (active)
CCCCNC(=O)Oc1ccc(/C(=C(/C)Cc2ccc(OC)cc2)c2ccc(OCCN3CCCCC3)cc2)cc1,37.9%,81.9%,67.8%,77.4%,26.9%,41.8%,75.5%,73.6%
COc1ccc(-c2nc(/C=C3\C(=O)N(C)c4ccccc43)c3ccccn23)cc1,76%,104%,104%,84.7%,61.9%,56.5%,102%,93.7%
CC1=C(C(=O)Nc2ccccc2)C(c2ccc3c(c2)OCO3)NC(=S)N1 (stereo not given),101%,88.1%,103%,107%,99.8%,93.2%,109%,103%
O=C(NNC(=O)c1nc2cc(F)ccc2n2cccc12)c1cnccn1,38.5%,66%,36.2%,26.4%,34.8%,32.4%,50.7%,28%
c1ccc2c(c1)CCCc1nnc3nc4ccccc4n3c1-2,31.7%,62.9%,61.9%,53.7%,45.6%,17%,42.4%,55.8%
Cc1ccc(C(=O)c2ccc(CC(=O)NN3C(=O)c4ccccc4C3=O)n2C)cc1,98.3%,110%,99.6%,99.3%,91.4%,107%,104%,102%
C=C1C(=O)O[C@H]2[C@H]1CC/C(COC(=O)NCc1ccc(Cn3c(=O)sn(-c4ccc(C#N)cc4)c3=O)cc1)=C\CC[C@@]1(C)O[C@@H]21,28.1%,60.4%,59.6%,24.1%,27.5%,25.4%,104%,101%
CC1=CCC(OC(=O)C(C)(C)CC(O)(C(C)O)C(O)C2(C)C=CC(Cc3ccc(C(C)C)cc3)(C(C)C)CC2)(C(C)C)CC1 (stereo not given),98.9%,109%,94.1%,92.6%,102%,93.7%,103%,105%
Cc1ccc(-c2csc(N(C(=O)N3CCN(c4cc5c(cc4F)c(=O)c(C(=O)O)cn5C4CC4)CC3)c3ccccc3)n2)cc1,13%,-2.16% (active),14.9%,19.1%,7.97% (active),6.17% (active),13.1%,4.3% (active)
CCOc1c(OC)cc2c(c1O)C(=O)N[C@@H]1[C@@H](O)[C@@H](O)[C@H](O)C[C@@H]21,92.8%,99.6%,108%,107%,92.1%,104%,102%,104%
Cc1[nH]c(C2CC(c3ccc(C(F)(F)F)c(F)c3)=NN2c2ccccc2)c(C)c1C(=O)NCC(F)(F)F (stereo not given),65.9%,103%,98.1%,99.1%,56.5%,82.4%,96.5%,87.5%
Nc1[nH]n2cc(-c3ccc(F)cc3)nc2c1N=Nc1ccc(S(N)(=O)=O)cc1,77.8%,73.9%,78.4%,76.7%,87.7%,62.7%,90.8%,73.1%
C=C1C(=O)O[C@H]2[C@H]1CC/C(COC(=O)CSCSCC(=O)OC/C1=C/CC[C@@]3(C)O[C@H]3[C@H]3OC(=O)C(=C)[C@@H]3CC1)=C\CC[C@@]1(C)O[C@@H]21,20.9%,-5.92% (active),26.6%,-9.08% (active),16.7%,-24% (active),16.5%,35.1%
COc1cccc(NCc2nnc(Nc3ccc(Cl)cc3)c3ccccc23)c1,-8.49% (active),-12.2% (active),-10.3% (active),11.9%,-1.96% (active),-44.2% (active),2.79% (active),-24.9% (active)
CC(=C(c1ccc(OCCN2CCCCC2)cc1)c1ccc(OCCN2CCCCC2)cc1)c1ccc(Cl)cc1,-72.6% (active),-87% (active),-96.6% (active),-84.8% (active),-85.4% (active),-88.9% (active),-93.4% (active),-84.9% (active)
O=S(=O)(NCCNc1nccc(-c2c(-c3ccc(F)c(O)c3)nc3sccn23)n1)c1ccc(F)cc1,35.9%,49.5%,4.98% (active),29.5%,17.1%,6.5% (active),41.8%,25.7%
